This note sets out measurements from PubChem BioAssay.

The source made the active and inactive calls.

Test [1] relates to PRMT1 (protein arginine N-methyltransferase 1). In words: small molecules binding arginine methyltransferase PRMT1 – biochemical, small-molecule microarray, 635 nm fluorescence, primary screen (AID 1088).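 Further: binding of Prmt1 protein to compounds spotted on small-molecule microarray slides.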 The conditions noted are these: higher = more signal.
Test [2] in a line: growth effects on S. cerevisiae YJM789 – YJM789 clinical isolate, OD600, 24 h, basal, primary screen (AID 1089).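 Further: growth of clinical yeast isolate S. cerevisiae YJM 789 seeded 1000 cells per well; test concentration not given here.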 The conditions noted are these: higher = more signal, called active from +8 up or from −8 down.
Test [3] can be described thus: S. pombe growth modifiers, basal conditions – strain 972, OD600, 24 h, no modulator, primary screen (AID 1090).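 Further: basal condition with compound alone and no growth modifier present; test concentration not given here.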 The conditions noted are these: S. pombe 972 growth, higher = more signal, called active from +8 up or from −8 down.
The nature of test [4]: budding yeast growth modifiers under rapamycin – strain BY4716, OD600, 96 h, primary screen (AID 1091). Further: test concentration not given here. The note with it: S. cerevisiae BY4716 + rapamycin, higher = more signal, called active from +8 up or from −8 down.
In test [5] the target is Torsin-1A-interacting protein 2 (Homo sapiens) (UniProt Q8NFQ8). Briefly: small molecules binding lysate-expressed LULL1 – cell lysate, human LULL1 lysate, 635/667 nm fluorescence, primary screen (AID 1092).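 Further: probe is lysate of COS7 cells overexpressing human LULL1; score merges per-feature 667 nm fluorescence with signal-to-noise.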 The conditions noted are these: small-molecule microarray, hLULL1 lysate binding, 635 nm fluorescence; higher = more signal.
Chain of Torsin-1A-interacting protein 2 (Homo sapiens) (Q8NFQ8 whole entry, looked up): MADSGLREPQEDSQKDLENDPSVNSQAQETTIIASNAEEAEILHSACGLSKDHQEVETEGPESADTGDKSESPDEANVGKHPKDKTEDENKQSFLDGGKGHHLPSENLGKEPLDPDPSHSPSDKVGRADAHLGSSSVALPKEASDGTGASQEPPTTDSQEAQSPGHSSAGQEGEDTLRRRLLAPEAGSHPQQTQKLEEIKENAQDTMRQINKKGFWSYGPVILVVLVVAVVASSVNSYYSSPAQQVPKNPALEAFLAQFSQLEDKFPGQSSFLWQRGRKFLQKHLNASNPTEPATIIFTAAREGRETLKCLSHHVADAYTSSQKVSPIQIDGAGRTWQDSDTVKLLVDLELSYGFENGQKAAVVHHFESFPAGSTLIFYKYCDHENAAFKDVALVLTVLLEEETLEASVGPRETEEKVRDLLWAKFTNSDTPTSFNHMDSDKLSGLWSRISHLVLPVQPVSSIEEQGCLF
The nature of test [6]: optical density change of DRC41 E. coli – strain DRC41, OD650, 24 h, E. coli filamentation project, primary screen (AID 1093).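 Further: MC1000 strain lacking acrAB efflux and sulA so SOS filamentation is blocked; test concentration not given here.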 The note with it: E. coli DRC41 growth, higher = more signal, called active from +8 up or from −8 down.
Test [7] can be described thus: probe aLefty2 binding to arrayed compounds – biochemical, biotinylated probe, 635/667 nm fluorescence, primary screen (AID 1094).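 Further: score merges spot fluorescence near 667 nm with spot signal-to-noise ratio.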 The note with it: small-molecule microarray, higher = more signal.
For test [8], the system named is Noggin (protein binding on small-molecule microarray). In words: small molecules binding Noggin protein – biochemical, 635/667 nm fluorescence, primary screen (AID 1095).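 Further: score merges 667 nm feature fluorescence with signal to noise over triplicate slides.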 The note with it: 635 nm fluorescence, higher = more signal.
For test [9], the target named is Neurogenic locus notch homolog protein 3 (Homo sapiens) (UniProt Q9UM47). In words: small molecules binding NOTCH3 protein – biochemical, 635/667 nm fluorescence, primary screen (AID 1096). The note with it: small-molecule microarray, 635 nm fluorescence, higher = more signal.
Chain of Neurogenic locus notch homolog protein 3 (Homo sapiens) (Q9UM47 whole entry, looked up): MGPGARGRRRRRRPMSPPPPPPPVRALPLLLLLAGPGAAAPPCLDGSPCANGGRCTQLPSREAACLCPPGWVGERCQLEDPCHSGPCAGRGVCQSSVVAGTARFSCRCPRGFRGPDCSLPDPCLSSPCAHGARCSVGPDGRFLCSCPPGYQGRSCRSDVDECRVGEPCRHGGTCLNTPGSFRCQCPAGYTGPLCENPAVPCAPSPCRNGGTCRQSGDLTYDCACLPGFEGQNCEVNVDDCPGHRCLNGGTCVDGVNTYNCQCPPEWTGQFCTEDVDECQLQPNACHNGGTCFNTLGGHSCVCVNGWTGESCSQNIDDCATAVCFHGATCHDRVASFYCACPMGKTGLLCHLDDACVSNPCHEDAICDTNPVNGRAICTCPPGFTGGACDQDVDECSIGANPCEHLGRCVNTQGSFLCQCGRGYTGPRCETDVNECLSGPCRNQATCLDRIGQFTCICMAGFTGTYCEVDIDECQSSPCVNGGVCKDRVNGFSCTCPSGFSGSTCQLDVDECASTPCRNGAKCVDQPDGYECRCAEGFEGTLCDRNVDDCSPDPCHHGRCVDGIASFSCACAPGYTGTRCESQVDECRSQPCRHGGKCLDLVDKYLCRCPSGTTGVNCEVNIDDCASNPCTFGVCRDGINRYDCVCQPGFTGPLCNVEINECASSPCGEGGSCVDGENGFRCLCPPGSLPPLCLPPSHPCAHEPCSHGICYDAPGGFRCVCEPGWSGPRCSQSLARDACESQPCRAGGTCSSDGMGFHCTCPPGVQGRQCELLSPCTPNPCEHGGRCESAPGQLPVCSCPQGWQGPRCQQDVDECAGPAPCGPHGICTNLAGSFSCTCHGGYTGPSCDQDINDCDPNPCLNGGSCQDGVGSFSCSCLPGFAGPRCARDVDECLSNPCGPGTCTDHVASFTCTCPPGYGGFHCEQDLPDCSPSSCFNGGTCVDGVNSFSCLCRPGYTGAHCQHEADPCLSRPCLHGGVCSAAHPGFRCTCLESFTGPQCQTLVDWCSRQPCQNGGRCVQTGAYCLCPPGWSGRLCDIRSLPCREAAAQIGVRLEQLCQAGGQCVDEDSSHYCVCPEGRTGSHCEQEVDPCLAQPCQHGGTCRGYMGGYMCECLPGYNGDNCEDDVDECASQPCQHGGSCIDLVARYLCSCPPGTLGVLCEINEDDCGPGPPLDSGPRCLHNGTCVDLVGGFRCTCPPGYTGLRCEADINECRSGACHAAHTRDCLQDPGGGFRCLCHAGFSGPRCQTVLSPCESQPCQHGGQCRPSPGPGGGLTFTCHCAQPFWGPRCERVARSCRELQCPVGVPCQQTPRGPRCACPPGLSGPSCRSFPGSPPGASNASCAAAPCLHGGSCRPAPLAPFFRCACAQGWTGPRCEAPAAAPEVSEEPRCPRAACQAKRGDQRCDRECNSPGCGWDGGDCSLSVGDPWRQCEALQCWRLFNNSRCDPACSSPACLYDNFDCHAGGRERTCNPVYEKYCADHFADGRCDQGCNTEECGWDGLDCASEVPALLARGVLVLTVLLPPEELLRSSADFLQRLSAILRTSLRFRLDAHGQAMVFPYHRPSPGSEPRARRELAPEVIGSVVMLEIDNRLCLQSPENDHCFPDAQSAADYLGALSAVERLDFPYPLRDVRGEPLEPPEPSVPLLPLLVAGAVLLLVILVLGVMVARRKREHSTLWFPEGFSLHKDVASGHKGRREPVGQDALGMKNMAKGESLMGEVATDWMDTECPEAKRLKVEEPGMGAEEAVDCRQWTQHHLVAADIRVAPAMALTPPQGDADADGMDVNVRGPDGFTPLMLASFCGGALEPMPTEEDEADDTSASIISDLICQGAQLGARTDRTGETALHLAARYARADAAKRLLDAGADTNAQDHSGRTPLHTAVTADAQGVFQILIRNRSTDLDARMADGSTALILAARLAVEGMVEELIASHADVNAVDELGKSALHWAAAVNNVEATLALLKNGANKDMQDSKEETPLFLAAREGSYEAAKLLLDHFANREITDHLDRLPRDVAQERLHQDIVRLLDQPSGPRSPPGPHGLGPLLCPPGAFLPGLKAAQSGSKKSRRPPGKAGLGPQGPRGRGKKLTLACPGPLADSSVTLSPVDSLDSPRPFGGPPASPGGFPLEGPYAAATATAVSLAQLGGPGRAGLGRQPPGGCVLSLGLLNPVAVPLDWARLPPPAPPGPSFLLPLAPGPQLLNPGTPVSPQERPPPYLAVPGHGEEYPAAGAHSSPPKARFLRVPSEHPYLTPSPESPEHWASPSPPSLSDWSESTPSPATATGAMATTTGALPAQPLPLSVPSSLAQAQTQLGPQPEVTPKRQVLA
Test [10] can be described thus: probe aEGFR binding to arrayed compounds – biochemical, biotinylated probe, 635/667 nm fluorescence, primary screen (AID 1097).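 Further: probe is a biotinylated anti-EGFR antibody binding compounds printed on slides; score combines fluorescence near 667 nm and signal to noise of each spot.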 The conditions noted are these: small-molecule microarray, higher = more signal.
Test [11] relates to Plasmodium falciparum Sir2 (PF13_0152, Sir2A). Briefly: Plasmodium falciparum Sir2A binding compounds – biochemical, small-molecule microarray, 635 nm fluorescence, primary screen (AID 1098).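 Further: score merges spot fluorescence intensity with its signal-to-noise ratio.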 The conditions noted are these: fluorescence 635 nm, higher = more signal.
The nature of test [12]: probe aDKK1 binding to arrayed compounds – biochemical, biotinylated probe, 635/667 nm fluorescence, primary screen (AID 1099).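 Further: score merges 667nm spot fluorescence with signal to noise across triplicate slides; reference of the scale not given here.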 The note with it: small-molecule microarray, higher = more signal.
Test [13] is described as follows: probe aCHRDL2 binding to arrayed compounds – biochemical, biotinylated probe, 635/667 nm fluorescence, primary screen (AID 1100). The note with it: small-molecule microarray, higher = more signal.
The nature of test [14]: change in splice reporter luminescence, either direction, cell-based, HEK293, spliceosome inhibition project, primary screen (AID 1101).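 Further: HEK293 cells carrying a splicing-competent luciferase reporter gene; test concentration not given here.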 The conditions noted are these: HEK293 splicing luciferase reporter, 24 h, higher = more signal, called active from +8 up or from −8 down. (In a reporter assay the amount or activity of a reporter protein is the signal.)
The target of test [15] is Fibroblast growth factor 10 (Homo sapiens) (UniProt O15520). Briefly: compounds binding fibroblast growth factor 10 – biochemical, small-molecule microarray, 635 nm fluorescence, primary screen (AID 1102). The conditions noted are these: FGF10 binding, fluorescence 635 nm, higher = more signal.
Chain of Fibroblast growth factor 10 (Homo sapiens) (O15520 whole entry, looked up): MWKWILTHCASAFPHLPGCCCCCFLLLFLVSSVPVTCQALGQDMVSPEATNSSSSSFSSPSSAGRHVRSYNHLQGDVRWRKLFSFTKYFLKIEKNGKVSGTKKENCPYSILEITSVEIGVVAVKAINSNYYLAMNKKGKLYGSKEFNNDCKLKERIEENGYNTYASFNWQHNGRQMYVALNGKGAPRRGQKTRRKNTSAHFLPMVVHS
Test [16] relates to glycogen synthase kinase-3 (GSK3A per assay name; protocol says GSK3B). Briefly: compounds binding glycogen synthase kinase-3 – biochemical, small-molecule microarray, 635 nm fluorescence, GSK3A, primary screen (AID 1103). Further: the record names both GSK3A and GSK3B. The note with it: fluorescence 635 nm, higher = more signal.
Test [17] addresses Epidermal growth factor receptor (Homo sapiens) (UniProt P00533). Briefly: compounds binding epidermal growth factor receptor – biochemical, small-molecule microarray, 635 nm fluorescence, primary screen (AID 1104).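 Further: score merges 667 nm emission intensity with spot signal to noise over triplicate slides.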 The conditions noted are these: EGFR binding, higher = more signal.
Test [18] concerns the target Follistatin-related protein 3 (Homo sapiens) (UniProt O95633). Briefly: compounds binding follistatin-related protein 3 – biochemical, small-molecule microarray, 635 nm fluorescence, primary screen (AID 1105).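 Further: score merges emission near 667 nm and signal to noise per printed spot across three slides.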 The conditions noted are these: FSTL3 binding, higher = more signal.
The target of test [19] is Dickkopf-related protein 1 (Homo sapiens) (UniProt O94907). In words: small molecules binding DKK1 protein – biochemical, small-molecule microarray, 635 nm fluorescence scan, primary screen (AID 1106).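 Further: score merges emission near 667 nm with signal to noise over three replicate slides.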 The note with it: higher = more signal.
Chain of Dickkopf-related protein 1 (Homo sapiens) (O94907 whole entry, looked up): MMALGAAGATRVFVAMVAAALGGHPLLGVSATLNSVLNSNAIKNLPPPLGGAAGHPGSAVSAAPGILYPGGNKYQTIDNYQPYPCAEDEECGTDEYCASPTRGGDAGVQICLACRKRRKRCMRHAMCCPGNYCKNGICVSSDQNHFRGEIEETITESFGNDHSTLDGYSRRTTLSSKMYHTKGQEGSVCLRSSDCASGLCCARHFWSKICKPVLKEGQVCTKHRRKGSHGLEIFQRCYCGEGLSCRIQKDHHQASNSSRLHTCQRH
Test [20] concerns Inhibin beta A chain (activin A). Briefly: small molecules binding activin A – biochemical, small-molecule microarray, 635 nm fluorescence scan, primary screen (AID 1107).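 Further: mouse activin A protein probed at 4.33 µg/mL on printed slides; score merges bound-protein fluorescence near 667 nm with spot signal-to-noise.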 The conditions noted are these: INHBA, higher = more signal.

Chain of Follistatin-related protein 3 (Homo sapiens) (O95633 whole entry, looked up): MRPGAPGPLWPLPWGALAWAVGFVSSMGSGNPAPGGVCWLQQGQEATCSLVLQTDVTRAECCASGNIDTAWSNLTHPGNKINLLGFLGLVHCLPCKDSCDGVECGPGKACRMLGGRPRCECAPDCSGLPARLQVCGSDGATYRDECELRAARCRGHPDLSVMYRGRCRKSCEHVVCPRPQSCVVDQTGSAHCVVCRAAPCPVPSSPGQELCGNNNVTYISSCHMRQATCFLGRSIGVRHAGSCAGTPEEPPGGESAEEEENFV
Chain of Epidermal growth factor receptor (Homo sapiens) (P00533 whole entry, looked up): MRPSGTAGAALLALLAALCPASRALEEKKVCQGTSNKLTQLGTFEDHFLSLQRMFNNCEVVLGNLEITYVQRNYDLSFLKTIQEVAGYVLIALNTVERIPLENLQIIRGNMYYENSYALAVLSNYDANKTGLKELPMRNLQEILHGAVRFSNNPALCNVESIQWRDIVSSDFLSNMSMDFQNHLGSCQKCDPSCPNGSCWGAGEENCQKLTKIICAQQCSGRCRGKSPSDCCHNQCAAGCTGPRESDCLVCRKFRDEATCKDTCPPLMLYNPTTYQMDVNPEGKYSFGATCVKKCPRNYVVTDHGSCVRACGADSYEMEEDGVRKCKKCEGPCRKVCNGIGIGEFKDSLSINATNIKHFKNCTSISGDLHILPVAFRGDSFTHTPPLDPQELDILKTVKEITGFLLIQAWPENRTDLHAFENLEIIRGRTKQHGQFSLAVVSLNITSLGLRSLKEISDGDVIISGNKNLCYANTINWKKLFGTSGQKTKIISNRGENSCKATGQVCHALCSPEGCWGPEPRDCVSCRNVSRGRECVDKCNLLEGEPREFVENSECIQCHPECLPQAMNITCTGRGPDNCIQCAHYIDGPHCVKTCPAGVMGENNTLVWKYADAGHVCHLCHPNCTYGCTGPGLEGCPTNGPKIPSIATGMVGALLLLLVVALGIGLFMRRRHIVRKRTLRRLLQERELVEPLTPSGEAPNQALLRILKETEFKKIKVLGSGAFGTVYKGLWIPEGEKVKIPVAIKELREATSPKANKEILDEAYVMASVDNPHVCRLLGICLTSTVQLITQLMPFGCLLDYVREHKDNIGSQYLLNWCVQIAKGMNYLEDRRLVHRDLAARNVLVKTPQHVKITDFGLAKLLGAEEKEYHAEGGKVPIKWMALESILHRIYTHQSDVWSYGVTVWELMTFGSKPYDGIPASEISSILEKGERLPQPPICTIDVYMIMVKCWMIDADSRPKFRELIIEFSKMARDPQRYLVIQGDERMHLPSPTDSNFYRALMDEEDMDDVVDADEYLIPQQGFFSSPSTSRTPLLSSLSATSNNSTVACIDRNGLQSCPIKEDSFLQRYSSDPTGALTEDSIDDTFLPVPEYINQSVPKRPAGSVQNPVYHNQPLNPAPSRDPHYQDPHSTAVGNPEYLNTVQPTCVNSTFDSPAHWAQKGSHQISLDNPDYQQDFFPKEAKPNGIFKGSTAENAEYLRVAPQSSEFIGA

In the case of `CCOC(=O)NN=C1C[C@@H](O)[C@@H](O)[C@@H]2[C@@H]3C(=O)N(c4ccc(F)cc4F)C(=O)[C@@H]3CC[C@@H]12`, the composite z-score in test [1] is -0.009; in test [5] it was 0.0129; in test [7] it was -0.0347; in test [8], 0.139; in test [9], 0.578; in test [10], -0.124. For the same molecule, the composite z-score in [11] was 0.468; in test [12] it was -0.132; in test [13], -0.364; in [15] it was 0.478; in test [16], 0.364; in [17], 0.527. In addition, the composite z-score in test [18] turned out to be 0.659; in test [19], 0.462; in test [20], 0.18. Also, the z-score was 0.517 (inactive) in test [2]; 0.733 (inactive) in test [3]; -0.0512 (inactive) in [4]; 0.783 (inactive) in test [6]; 0.428 (inactive) in test [14].

On to `CCCCC#C[C@@H]1C=C[C@H](Oc2ccc(C(=O)OC)cc2)[C@@H](COC(=O)OCC)O1`, for which the composite z-score in test [1] is 0.888; in [5] it was 0.508; in [7], -0.115; in [8], 0.198; in test [9], 0.531; in test [10], -0.0051. Besides, the composite z-score was 0.716 in test [11]; 0.015 in test [12]; -0.334 in test [13]; 0.785 in test [15]; 0.277 in [16]; 0.385 in [17]. Besides, the values for the composite z-score in test [18], in [19] and in test [20] were 1.05, 0.414 and 0.273, respectively. Further, the z-score in test [2] is 0.143 (inactive); in [3], -19.5 (active); in test [4] it was -0.611 (inactive); in [6], 0.197 (inactive); in test [14] it was 0.545 (inactive).

For `CO[C@H](C1CCCCC1)[C@H](C)C=CCC(=O)OCCCc1ccccc1`, the composite z-score in [1] was -0.53; in test [5], -0.242; in test [7], -0.192; in test [8], -0.0107; in [9], -0.226; in [10], -0.134. For the same molecule, the composite z-score in test [11] is -0.023; in test [12], -0.38; in test [13], -0.708; in test [15], 0.227; in test [16], -0.518; in test [17], 0.471. The composite z-score in test [18] turned out to be 0.201; in [19] it was 0.287; in test [20], 0.332. Further, the z-score in test [2] is 1.37 (inactive); in test [3] it was 0.5 (inactive); in test [4], 1.49 (inactive); in test [6], -0.0775 (inactive); in test [14] it was -0.0118 (inactive).

`CO[C@H]1COC(=O)CC=C[C@H](C)[C@@H](OC)COC(=O)[C@@H](C)COC(=O)CC=C[C@@H]1C`: the composite z-score in [1] is 1.48; in test [5], -0.108; in test [7], -0.235; in test [8], 2.04; in [9] it was -0.399; in [10], -0.0171. Moreover, the composite z-score is 0.567 in test [11]; -0.909 in test [12]; -1.66 in test [13]; 0.902 in test [15]; 0.709 in test [16]; 1.32 in [17]. Further, the composite z-score is 1.47 in test [18], 1.3 in test [19] and 1.79 in test [20]. Also, the z-score was 0.235 (inactive) in test [2]; -1.41 (inactive) in [3]; -0.487 (inactive) in test [4]; -0.176 (inactive) in [6]; 0.337 (inactive) in test [14].

Consider `COc1cccc([C@H]2Oc3ccc(OC)cc3C(=NO[C@@H](C)c3cn([C@H](CO)Cc4ccccc4)nn3)[C@@H]2O)c1`, for which the composite z-score in test [1] is 0.0733; in [5] it was -0.123; in [7], -0.21; in test [8] it was -0.335; in test [9], -0.367; in test [10], -0.18. Also, the composite z-score in test [11] was 0.482; in [12], -0.268; in test [13] it was -0.303; in [15], 0.167; in test [16] it was -0.58; in test [17], -0.0558. The composite z-score in test [18] is -0.201; in [19] it was 0.113; in test [20], 0.176. Also, the z-score in test [2] is 0.401 (inactive); in test [3], 0.0329 (inactive); in test [4], 0.0485 (inactive); in test [6], -0.486 (inactive); in test [14], -0.0241 (inactive).
